Assay results from the supplement of paper PMC11732987, “Enantioselective OTUD7B fragment discovery through chemoproteomics screening and high-throughput optimisation” (Communications Chemistry, 2025).

Assays:
Experiment in all cases: log2 ratio of Biotin-Ahx-Ub-VS probe labelling (fragment/DMSO); higher = less target engagement (more negative = stronger competition), active = hit call of the paper (q ≤ 0.05, log2 ratio ≤ -1)
Conditions in all cases: compound concentration: 200 uM; treatment time: 3 h
USP19 = target: T1, USP19 (UniProt O94966)
T1 sequence (whole entry): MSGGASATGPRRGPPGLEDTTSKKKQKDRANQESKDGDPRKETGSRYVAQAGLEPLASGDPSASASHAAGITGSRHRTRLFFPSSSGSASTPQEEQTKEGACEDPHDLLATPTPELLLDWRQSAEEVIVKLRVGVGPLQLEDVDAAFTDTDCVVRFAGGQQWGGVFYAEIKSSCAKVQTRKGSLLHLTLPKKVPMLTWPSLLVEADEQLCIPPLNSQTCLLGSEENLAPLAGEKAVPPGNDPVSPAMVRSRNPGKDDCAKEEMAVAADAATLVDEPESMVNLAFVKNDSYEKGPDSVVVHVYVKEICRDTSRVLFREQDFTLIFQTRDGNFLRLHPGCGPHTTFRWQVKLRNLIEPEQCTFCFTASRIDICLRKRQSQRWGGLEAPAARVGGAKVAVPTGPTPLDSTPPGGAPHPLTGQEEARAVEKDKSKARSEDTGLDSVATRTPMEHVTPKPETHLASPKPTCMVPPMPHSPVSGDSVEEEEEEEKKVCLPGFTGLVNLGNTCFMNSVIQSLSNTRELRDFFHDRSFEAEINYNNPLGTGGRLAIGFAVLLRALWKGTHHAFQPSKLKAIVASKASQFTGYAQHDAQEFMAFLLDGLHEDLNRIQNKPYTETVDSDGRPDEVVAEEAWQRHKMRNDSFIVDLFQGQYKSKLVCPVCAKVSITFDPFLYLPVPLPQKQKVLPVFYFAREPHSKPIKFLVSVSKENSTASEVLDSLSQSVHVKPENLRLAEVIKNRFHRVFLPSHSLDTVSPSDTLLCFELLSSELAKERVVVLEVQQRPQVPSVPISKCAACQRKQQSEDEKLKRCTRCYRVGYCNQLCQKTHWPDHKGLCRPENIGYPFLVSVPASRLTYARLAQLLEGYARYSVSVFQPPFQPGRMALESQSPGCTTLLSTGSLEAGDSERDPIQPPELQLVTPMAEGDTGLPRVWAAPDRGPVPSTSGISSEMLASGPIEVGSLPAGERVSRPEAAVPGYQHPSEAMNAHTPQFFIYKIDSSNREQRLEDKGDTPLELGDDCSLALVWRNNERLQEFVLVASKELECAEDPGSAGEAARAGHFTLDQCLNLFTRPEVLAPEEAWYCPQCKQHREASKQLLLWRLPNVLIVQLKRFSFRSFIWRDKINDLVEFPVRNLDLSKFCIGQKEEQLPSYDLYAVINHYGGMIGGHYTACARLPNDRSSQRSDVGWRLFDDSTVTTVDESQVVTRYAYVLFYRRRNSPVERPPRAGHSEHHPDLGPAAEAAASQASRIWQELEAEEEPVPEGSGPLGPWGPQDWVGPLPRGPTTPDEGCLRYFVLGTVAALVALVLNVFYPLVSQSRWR
How it was run: (§1)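 HEK293T lysate, 495 µg per sample in Tris/CHAPS/IGEPAL buffer with protease inhibitors, was treated in triplicate with fragment at 200 µM or vehicle for 3 h and then with Biotin-Ahx-Ub-VS at 0.5 µM final for 1 h. Labelled DUBs were NeutrAvidin-enriched, digested with LysC and trypsin, and run by diaPASEF LC-MS/MS. Spectronaut label-free quantities were global-median-normalised, and values are average log2 fragment/vehicle ratios by unpaired t-test on proteins with ≥2 unique peptides.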

USP24 = USP24 (UniProt Q9UPU5)
How it was run: as §1

USP25 = target: T2, USP25 (UniProt Q9UHP3)
T2 sequence (whole entry): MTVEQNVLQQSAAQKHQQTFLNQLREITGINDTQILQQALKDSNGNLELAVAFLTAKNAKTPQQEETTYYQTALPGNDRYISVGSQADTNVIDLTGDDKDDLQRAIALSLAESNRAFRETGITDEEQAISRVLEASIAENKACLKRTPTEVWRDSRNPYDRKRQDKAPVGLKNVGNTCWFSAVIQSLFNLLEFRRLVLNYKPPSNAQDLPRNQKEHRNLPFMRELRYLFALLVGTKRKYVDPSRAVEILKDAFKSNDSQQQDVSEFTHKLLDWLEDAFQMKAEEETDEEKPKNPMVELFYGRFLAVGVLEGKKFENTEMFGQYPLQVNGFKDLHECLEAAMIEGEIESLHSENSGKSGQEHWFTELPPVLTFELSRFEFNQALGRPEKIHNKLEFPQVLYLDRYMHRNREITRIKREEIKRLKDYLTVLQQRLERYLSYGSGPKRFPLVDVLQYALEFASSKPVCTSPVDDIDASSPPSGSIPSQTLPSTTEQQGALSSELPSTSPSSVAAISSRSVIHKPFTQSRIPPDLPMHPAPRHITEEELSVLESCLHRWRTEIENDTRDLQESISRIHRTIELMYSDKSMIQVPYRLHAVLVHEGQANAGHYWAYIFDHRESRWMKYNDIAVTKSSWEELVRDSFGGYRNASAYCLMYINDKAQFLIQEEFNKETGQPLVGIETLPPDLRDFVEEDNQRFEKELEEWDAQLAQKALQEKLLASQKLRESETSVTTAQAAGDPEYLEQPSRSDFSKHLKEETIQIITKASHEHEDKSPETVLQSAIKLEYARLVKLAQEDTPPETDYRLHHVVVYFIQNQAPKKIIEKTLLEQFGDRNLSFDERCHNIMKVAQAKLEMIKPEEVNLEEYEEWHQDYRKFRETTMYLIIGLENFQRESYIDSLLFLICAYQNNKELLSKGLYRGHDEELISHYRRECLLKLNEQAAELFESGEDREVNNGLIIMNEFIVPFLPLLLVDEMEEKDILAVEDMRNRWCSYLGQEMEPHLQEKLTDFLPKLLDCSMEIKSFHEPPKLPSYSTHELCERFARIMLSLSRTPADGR
How it was run: as §1

USP28 = target: T3, USP28 (UniProt Q96RU2)
T3 sequence (whole entry): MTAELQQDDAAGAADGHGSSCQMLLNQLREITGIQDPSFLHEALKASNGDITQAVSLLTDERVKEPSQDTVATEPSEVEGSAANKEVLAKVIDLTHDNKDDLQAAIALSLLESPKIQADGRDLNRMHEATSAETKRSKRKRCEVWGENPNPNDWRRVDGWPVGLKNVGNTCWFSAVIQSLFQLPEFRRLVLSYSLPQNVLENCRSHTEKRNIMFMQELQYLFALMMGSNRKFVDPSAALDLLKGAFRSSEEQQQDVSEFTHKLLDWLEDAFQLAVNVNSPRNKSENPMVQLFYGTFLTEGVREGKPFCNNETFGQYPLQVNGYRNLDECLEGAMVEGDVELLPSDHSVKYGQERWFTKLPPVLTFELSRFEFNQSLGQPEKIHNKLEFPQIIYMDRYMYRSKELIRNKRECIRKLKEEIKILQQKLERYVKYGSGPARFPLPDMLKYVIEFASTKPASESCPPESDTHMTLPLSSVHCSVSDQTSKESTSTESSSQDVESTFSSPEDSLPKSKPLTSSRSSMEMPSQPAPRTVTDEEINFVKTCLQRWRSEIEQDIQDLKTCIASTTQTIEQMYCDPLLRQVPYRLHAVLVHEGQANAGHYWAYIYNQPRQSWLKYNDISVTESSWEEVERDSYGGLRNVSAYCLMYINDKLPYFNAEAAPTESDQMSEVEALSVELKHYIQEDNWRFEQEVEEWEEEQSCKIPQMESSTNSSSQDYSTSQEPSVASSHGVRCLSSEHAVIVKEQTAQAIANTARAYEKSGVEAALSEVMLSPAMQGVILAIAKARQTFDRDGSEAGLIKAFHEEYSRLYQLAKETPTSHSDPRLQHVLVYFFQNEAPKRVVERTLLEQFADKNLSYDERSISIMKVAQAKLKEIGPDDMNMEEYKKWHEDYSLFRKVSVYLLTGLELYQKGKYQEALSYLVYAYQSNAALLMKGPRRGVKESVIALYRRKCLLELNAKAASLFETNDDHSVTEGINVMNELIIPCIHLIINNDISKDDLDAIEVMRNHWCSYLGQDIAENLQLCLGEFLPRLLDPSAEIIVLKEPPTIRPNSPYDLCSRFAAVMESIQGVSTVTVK
How it was run: as §1

Measured: log2 ratio of Biotin-Ahx-Ub-VS probe labelling

Chain of USP24 (Q9UPU5 whole entry): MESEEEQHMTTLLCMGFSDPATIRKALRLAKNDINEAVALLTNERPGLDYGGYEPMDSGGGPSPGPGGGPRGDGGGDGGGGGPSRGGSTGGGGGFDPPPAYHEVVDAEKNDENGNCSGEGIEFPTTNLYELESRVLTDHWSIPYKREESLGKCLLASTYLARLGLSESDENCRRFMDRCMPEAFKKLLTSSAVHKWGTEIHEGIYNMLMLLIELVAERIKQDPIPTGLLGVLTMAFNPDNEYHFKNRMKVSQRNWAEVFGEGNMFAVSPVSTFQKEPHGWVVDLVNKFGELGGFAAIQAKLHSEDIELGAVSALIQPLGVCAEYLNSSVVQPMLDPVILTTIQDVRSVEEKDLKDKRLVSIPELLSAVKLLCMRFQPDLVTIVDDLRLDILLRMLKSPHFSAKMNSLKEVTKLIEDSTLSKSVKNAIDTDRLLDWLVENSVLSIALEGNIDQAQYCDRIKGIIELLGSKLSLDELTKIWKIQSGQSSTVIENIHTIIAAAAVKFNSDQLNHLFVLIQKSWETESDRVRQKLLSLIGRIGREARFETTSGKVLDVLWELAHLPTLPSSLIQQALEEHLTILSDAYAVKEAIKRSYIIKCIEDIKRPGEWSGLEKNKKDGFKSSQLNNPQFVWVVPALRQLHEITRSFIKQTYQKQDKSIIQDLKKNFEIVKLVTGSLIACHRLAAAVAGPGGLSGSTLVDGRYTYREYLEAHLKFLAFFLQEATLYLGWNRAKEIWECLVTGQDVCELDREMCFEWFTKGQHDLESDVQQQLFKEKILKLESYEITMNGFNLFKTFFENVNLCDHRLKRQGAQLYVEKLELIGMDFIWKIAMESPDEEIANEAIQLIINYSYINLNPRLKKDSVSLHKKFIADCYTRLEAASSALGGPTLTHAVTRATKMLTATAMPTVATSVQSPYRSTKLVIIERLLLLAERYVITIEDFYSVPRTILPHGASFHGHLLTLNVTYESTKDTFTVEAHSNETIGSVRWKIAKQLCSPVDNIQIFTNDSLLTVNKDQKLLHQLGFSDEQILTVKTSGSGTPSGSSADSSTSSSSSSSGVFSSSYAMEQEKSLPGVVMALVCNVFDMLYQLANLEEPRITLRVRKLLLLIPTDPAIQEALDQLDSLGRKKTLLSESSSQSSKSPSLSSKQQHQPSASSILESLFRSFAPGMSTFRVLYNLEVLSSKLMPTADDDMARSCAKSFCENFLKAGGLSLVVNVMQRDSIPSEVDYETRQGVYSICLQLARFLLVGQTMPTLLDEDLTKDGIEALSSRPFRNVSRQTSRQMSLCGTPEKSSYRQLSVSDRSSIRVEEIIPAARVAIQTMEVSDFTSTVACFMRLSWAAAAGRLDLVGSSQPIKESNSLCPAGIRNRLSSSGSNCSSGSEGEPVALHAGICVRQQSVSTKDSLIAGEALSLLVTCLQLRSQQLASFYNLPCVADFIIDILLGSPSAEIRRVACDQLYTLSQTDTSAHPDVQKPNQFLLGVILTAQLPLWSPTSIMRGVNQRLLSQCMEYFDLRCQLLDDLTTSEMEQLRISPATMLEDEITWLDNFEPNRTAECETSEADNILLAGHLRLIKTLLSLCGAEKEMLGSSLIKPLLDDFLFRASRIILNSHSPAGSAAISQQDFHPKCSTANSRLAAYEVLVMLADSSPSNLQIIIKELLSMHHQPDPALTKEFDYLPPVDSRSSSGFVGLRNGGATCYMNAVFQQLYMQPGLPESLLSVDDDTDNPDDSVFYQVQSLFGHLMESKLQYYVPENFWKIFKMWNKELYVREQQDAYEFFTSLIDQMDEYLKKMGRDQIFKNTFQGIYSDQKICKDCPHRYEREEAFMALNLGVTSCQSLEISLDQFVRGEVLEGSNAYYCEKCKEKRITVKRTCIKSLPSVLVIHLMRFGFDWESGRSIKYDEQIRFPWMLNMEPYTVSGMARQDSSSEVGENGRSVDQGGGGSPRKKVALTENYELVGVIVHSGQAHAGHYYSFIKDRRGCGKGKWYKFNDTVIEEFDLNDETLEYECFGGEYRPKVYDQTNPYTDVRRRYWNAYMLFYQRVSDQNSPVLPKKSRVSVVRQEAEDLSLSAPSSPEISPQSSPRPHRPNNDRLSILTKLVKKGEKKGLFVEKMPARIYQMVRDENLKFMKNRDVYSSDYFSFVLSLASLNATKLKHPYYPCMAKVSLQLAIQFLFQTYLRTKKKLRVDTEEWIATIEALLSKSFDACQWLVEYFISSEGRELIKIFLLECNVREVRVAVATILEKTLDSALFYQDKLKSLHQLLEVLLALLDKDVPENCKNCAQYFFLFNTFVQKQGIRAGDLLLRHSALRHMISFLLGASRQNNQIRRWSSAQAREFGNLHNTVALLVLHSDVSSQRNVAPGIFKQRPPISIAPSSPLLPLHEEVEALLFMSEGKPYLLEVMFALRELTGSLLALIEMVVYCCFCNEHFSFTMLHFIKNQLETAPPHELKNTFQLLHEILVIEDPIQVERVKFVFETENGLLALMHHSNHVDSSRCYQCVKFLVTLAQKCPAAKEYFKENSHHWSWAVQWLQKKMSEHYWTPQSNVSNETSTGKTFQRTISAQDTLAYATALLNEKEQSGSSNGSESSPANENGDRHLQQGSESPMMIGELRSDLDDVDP

O=C(CCl)NCc1ccc(N2CCOCC2)c(F)c1
inactive: USP19 0.108 | USP24 0.223 | USP25 -0.255 | USP28 -0.606
